The whole screen tested about 1,400 compounds, of which fewer than 10 were called active. Not all results are given here. A number with no mark means an inactive call.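 How the source made its calls: active means fluorescence-lowering compounds whose fitted half-maximal concentration is at or below ten times the highest valid dose tested; inconclusive means flat curve at 30 to 70% inhibition, or poor fit; inactive means the rest.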

The target of the assay is Histone deacetylase 3 (Homo sapiens) (UniProt O15379). The experiment in a line: HDAC3 deacetylase inhibitors, dose response, counter-screen for JMJD2C/GASC1 demethylase inhibitor project, biochemical, fluorescence, cherry-picked samples (AID 485318).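 Further: enzyme preincubated with compound before substrate and trypsin were added; 0% = neutral control wells and -100% = SAHA positive control wells.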 As to conditions: recombinant HDAC3, fluorogenic peptide/trypsin coupled; series mostly up to 12 µM; activity change, negative = inhibition: at the top concentration.
Histone deacetylase 3 (Homo sapiens), sequence (O15379 whole entry, looked up): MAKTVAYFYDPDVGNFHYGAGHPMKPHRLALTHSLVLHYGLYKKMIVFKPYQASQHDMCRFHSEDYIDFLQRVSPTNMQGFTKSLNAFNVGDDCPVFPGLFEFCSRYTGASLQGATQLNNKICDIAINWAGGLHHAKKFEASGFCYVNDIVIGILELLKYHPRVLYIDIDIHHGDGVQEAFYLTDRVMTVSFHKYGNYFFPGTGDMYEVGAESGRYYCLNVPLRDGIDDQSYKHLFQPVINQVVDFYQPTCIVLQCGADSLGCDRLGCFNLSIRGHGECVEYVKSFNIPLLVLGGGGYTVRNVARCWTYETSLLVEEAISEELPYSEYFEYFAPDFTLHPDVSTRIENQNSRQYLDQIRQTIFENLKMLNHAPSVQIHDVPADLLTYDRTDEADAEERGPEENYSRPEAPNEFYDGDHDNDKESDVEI
As to `NS(=O)(=O)c1ccc(CNC(=S)Nc2ccc(F)c(Cl)c2)cc1`, the “activity change, negative = inhibition” value is 0.414%.
With `O=C(O)c1ccc2c(c1)C(=O)N(CCC1=CCCCC1)C2=O`, the “activity change, negative = inhibition” value is 0.227%.
Turning to `CC(C)N(Cc1ccccc1)C(=O)COC(=O)c1ccc2c(c1)OCCO2`, the “activity change, negative = inhibition” value is -0.449%.
As to `NC(=O)NC(=O)CSc1nnc(-c2ccco2)n1Cc1ccccc1`, the “activity change, negative = inhibition” value was 0.0902%.
As for `O=C(OCc1nnc(-c2ccccc2)o1)c1cc(S(=O)(=O)N2CCOCC2)c(Cl)cc1Cl`, the “activity change, negative = inhibition” value was -0.233%.
Turning to `COc1ccc(C)cc1NC(=O)CN(C)S(=O)(=O)c1ccc2c(c1)CC(C)N2C(C)=O` (configuration not stated), the “activity change, negative = inhibition” value was 0.478%.
As to `OC[C@H]1O[C@@H]2O[C@H]3[C@H](O)[C@@H](O)[C@@H](O[C@H]4[C@H](O)[C@@H](O)[C@@H](O[C@H]5[C@H](O)[C@@H](O)[C@@H](O[C@H]6[C@H](O)[C@@H](O)[C@@H](O[C@H]7[C@H](O)[C@@H](O)[C@@H](O[C@H]1[C@H](O)[C@H]2O)O[C@@H]7CO)O[C@@H]6CO)O[C@@H]5CO)O[C@@H]4CO)O[C@@H]3CO`, the “activity change, negative = inhibition” value is -0.216%.
For `Cc1ccc(C(=O)NCC(=O)OCC(=O)Nc2ccc(Cl)cc2C(F)(F)F)cc1C`, the “activity change, negative = inhibition” value was -0.15%.
For `O=c1[nH]cnc2c1c(-c1ccccc1)cn2-c1ccccc1`, the “activity change, negative = inhibition” value is 0.0419%.
As to `Cc1nc2nc(C)c(CCC(=O)NCc3ccc4c(c3)OCO4)c(C)n2n1`, the “activity change, negative = inhibition” value was 0.43%.
With `O=c1[nH]cc(N2CCCCCC2)c(=O)[nH]1`, the “activity change, negative = inhibition” value was -0.0271%.
As to `O=C(NCc1nnc(SCC(=O)N2CCCCC2)o1)c1c(F)cccc1F`, the “activity change, negative = inhibition” value is -0.609%.
The figure for `O=C(c1cccs1)N1CCN(S(=O)(=O)c2ccc(F)cc2)CC1` is 0.208%; for `O=C(CSc1nnnn1-c1ccc(Cl)cc1)N1CCc2ccccc2C1` it is -0.296%.
For the molecule `CN(C)c1ccc(C(=O)OCC(=O)N2CCCC2)cc1`, the “activity change, negative = inhibition” value was 0.251%.
Take `Cc1ccc(S(=O)(=O)NCCC(=O)OCC(=O)Nc2ccccc2Cl)cc1`: the “activity change, negative = inhibition” value is 0.205%.
In the case of `Cc1ccc(S(=O)(=O)NC(=O)NCc2ccc(Cl)cc2)cc1`, the “activity change, negative = inhibition” value is -0.66%.
As to `O=c1cc(N/N=C/c2ccccc2)[nH]c(=O)[nH]1`, the “activity change, negative = inhibition” value is -0.139%.
For `COc1ccc(NC(=O)N(C)C[C@H]2Oc3c(NS(=O)(=O)c4cccs4)cccc3C(=O)N([C@H](C)CO)C[C@@H]2C)cc1`, the “activity change, negative = inhibition” value was 0.309%.
The figure for `COCCCNC(=S)NNC(=O)c1ccccn1` is 0.84%; for `Cc1ccc(OCCSc2nnc(-c3cccs3)n2C)cc1` it is -0.407%; for `CCCC(=O)Nc1ccc(Oc2ccc(NC(=O)CCC)cc2)cc1` it is 0.3%.
With `COCCCn1c(SCC(=O)NCc2ccco2)nc2sc3c(c2c1=O)CCC3`, the “activity change, negative = inhibition” value is 0.159%.
With `CC(C)(C)c1ccc(-c2csc(NNC3=NCCCCC3)n2)cc1` the figure was -9.81%; with `CC(OC(=O)c1ccc([N+](=O)[O-])s1)C(=O)Nc1ncc(Cl)cc1Cl` (configuration not stated), 0.0687%.
The figure for `O=C(c1ccc(Cn2cc([N+](=O)[O-])cn2)o1)N1CCCCCC1` is 0.287%; for `COc1ccccc1C(=O)OCc1c(-c2ccccc2)ncc2ccccc12` it is -0.395%; for `Cc1ccc2nc(-c3cccc(NS(C)(=O)=O)c3)cc(-c3ccccc3)c2c1` it is 0.133%.
With `COC(=O)C1=C(C)N(CCc2cc(OC)c(OC)c(OC)c2)C(=O)N[C@H]1c1cccs1` the figure was 0.535%; with `COc1ccc(CNCC(=O)Nc2sccc2C#N)cc1`, -0.369%; with `Cc1nn(-c2cccc(C(=O)O)c2)c(C)c1Oc1ccccc1O`, -0.0812%.
Take `CCSCC1COC(c2cccn2Cc2ccc(C)cc2)=N1` (configuration not stated): the “activity change, negative = inhibition” value is 0.82%.
On to `COC(=O)CCC(=O)N1CCOCCOCCN(C(=O)CCC(=O)OC)CCOCCOCC1`, for which the “activity change, negative = inhibition” value is 0.687%.
Consider `O=C1c2sc3nc4c(c(=O)n3c2C(=O)N1c1ccccc1)CCC4`, for which the “activity change, negative = inhibition” value is 0.641%.
With `CC(=O)OC(C(=O)NCc1ccc2c(c1)OCO2)c1ccccc1Cl` (configuration not stated) the figure was -0.735%; with `CCC(=O)Nc1cc2c(cc1C(=O)CC)OCCO2`, -0.0822%; with `CCOC(=O)c1cc2n(n1)C(C(F)(F)F)CC(C)N2` (configuration not stated), 0.00685%.
For the molecule `CCCCNC(=O)c1nn2cc(Br)cnc2c1Br`, the “activity change, negative = inhibition” value is 0.783%.
For `Clc1ccc(N=c2ssnc2Cl)nc1`, the “activity change, negative = inhibition” value is 0.426%.
As to `O=C(c1ccsc1)N1CCN(C(=O)c2cccs2)CC1`, the “activity change, negative = inhibition” value is 0.464%.
As to `COc1ccc2sc(-c3ccc(S(C)(=O)=O)cc3)c(C#CCO)c2c1`, the “activity change, negative = inhibition” value is -0.136%.
With `COc1ccc(CCN=C(NS(=O)(=O)c2ccc(Cl)cc2)c2ccccc2)cc1`, the “activity change, negative = inhibition” value is 0.401%.
With `CCN(CC)CCSc1nc2ccccc2c(=S)n1-c1ccccc1` the figure was -0.421%; with `O=C(Cn1nc(-c2ccc(Cl)cc2)ccc1=O)NCC1COCCO1` (configuration not stated), -0.234%; with `CCC(C)(C)NC(=O)C(c1ccc(C)o1)N(Cc1cccs1)C(=O)Cn1nnc2ccccc21` (configuration not stated), -0.314%.
As to `CCC(=O)N1CCc2cc(Br)cc(S(=O)(=O)CC(=O)OC)c21`, the “activity change, negative = inhibition” value was 0.319%.
For `CCN(CC(=O)Nc1ccc2c(c1)OCCO2)C(=O)CC1CCCC1`, the “activity change, negative = inhibition” value is 0.513%.
For `O=C(CSc1nc(O)c(Cc2ccccc2)c(=O)[nH]1)c1ccccc1`, the “activity change, negative = inhibition” value is -0.826%.
The figure for `Cc1ccc(CSc2ncnc3onc(C)c23)cc1` is -0.218%; for `CCOC(=O)c1c(NC(=O)c2cc(-c3ccc(O)cc3)on2)sc(C(C)=O)c1C` it is 0.792%.
With `C[C@@H](CN1CCC[C@H]1CN1C(N)=NC[C@@H]1Cc1ccccc1)N1C[C@@H](Cc2ccccc2)N(CCc2ccc(Cl)c(Cl)c2)C1=N` the figure was -0.0869%; with `O=C(CSc1nc(-c2ccco2)cc(C(F)(F)F)n1)Nc1ccc(C(=O)N2CCCCC2)cc1`, -1.01%.

The values above are taken from PubChem BioAssay AID485318 (Broad Institute, 2010).
